# Measured values taken from ChEMBL document CHEMBL2218924, “A broad activity screen in support of a chemogenomic map for kinase signalling research and drug discovery” (Biochem J, 2013).
# What was measured:
# [1] = molecular target: Mitogen-activated protein kinase 10 (Homo sapiens) (UniProt P53779); conditions: at 10 µM
# [2] = molecular target: Vascular endothelial growth factor receptor 2 (Homo sapiens) (UniProt P35968); conditions: at 1 µM
# [3] = molecular target: Vascular endothelial growth factor receptor 2 (Homo sapiens) (UniProt P35968); conditions: at 10 µM
# [4] = molecular target: LIM domain kinase 1 (Homo sapiens) (UniProt P53667); conditions: at 1 µM
# [5] = molecular target: LIM domain kinase 1 (Homo sapiens) (UniProt P53667); conditions: at 10 µM
# [6] = molecular target: T1, Serine/threonine-protein kinase STK11 (Homo sapiens) (UniProt Q15831); conditions: at 1 µM
# T1 sequence (whole entry): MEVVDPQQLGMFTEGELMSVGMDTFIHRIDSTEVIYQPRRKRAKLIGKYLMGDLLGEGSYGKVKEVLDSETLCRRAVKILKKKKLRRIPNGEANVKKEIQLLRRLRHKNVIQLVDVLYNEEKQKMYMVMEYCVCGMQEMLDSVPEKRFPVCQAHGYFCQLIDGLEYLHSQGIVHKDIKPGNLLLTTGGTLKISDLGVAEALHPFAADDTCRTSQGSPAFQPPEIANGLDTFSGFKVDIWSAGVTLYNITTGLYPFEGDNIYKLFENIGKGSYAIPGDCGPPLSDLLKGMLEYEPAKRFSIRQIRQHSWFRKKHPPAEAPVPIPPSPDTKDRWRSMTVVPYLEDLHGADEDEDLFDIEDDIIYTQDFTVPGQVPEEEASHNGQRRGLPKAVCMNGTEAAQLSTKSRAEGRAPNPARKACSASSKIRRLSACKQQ
# [7] = molecular target: T1, Serine/threonine-protein kinase STK11 (Homo sapiens); conditions: at 10 µM
# [8] = molecular target: Serine/threonine-protein kinase 10 (Homo sapiens) (UniProt O94804); conditions: at 1 µM
# [9] = molecular target: Serine/threonine-protein kinase 10 (Homo sapiens) (UniProt O94804); conditions: at 10 µM
# [10] = molecular target: Tyrosine-protein kinase Lck (Homo sapiens) (UniProt P06239); conditions: at 1 µM
# Chain of Tyrosine-protein kinase Lck (Homo sapiens) (P06239 2-509 limits assumed): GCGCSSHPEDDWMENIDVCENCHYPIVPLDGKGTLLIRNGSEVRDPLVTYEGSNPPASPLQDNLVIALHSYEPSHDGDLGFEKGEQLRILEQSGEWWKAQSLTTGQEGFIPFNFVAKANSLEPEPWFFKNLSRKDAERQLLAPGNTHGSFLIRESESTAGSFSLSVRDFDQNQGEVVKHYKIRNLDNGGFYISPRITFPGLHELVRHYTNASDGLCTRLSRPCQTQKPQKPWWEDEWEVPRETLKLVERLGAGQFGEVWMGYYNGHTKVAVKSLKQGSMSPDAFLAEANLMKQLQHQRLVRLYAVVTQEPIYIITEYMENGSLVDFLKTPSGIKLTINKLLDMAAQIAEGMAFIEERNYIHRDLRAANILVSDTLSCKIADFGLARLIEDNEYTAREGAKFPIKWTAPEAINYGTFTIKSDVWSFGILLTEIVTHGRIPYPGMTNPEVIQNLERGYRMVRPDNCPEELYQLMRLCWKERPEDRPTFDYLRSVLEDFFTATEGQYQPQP
# Chain of Serine/threonine-protein kinase 10 (Homo sapiens) (O94804 whole entry, looked up): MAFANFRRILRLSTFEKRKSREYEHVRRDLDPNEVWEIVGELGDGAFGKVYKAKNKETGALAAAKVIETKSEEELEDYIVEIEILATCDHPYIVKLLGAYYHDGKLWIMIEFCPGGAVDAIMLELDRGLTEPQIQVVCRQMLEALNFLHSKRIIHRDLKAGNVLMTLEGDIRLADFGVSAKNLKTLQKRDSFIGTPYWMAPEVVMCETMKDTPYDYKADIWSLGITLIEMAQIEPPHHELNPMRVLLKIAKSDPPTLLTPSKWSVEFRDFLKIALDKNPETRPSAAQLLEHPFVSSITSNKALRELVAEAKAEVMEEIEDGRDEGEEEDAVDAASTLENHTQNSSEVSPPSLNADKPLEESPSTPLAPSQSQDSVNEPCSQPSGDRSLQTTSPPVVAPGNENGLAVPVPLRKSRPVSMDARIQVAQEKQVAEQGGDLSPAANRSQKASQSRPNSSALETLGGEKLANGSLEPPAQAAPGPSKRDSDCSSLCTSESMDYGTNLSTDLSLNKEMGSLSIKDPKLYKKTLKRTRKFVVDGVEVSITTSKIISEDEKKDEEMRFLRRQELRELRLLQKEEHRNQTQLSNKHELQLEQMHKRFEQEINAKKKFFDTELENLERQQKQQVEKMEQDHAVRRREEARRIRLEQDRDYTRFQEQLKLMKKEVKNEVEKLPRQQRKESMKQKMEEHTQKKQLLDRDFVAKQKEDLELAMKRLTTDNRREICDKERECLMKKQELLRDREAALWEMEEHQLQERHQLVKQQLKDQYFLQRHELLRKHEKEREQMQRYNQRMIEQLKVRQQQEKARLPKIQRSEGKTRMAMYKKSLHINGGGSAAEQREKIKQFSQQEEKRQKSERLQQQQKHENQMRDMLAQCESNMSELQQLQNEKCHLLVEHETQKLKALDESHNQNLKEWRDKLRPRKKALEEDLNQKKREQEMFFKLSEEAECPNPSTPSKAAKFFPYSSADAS
# Chain of LIM domain kinase 1 (Homo sapiens) (P53667 whole entry, looked up, the tested form may be a part): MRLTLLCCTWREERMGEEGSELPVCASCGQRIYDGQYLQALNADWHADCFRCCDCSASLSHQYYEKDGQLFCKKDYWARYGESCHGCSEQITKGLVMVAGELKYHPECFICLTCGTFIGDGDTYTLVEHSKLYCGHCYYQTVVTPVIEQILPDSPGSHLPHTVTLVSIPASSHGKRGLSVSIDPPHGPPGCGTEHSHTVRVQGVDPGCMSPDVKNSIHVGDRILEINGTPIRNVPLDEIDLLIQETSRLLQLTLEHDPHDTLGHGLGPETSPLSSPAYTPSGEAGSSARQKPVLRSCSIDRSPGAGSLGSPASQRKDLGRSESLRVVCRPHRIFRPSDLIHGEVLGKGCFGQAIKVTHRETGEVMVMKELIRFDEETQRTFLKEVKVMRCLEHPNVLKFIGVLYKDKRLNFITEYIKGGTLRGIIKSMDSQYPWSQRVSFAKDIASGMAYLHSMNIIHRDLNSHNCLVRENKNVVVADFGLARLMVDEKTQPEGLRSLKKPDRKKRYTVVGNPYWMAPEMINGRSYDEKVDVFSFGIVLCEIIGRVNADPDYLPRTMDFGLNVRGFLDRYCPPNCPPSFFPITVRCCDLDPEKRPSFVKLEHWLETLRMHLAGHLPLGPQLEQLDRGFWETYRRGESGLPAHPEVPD
# Chain of Mitogen-activated protein kinase 10 (Homo sapiens) (P53779 whole entry): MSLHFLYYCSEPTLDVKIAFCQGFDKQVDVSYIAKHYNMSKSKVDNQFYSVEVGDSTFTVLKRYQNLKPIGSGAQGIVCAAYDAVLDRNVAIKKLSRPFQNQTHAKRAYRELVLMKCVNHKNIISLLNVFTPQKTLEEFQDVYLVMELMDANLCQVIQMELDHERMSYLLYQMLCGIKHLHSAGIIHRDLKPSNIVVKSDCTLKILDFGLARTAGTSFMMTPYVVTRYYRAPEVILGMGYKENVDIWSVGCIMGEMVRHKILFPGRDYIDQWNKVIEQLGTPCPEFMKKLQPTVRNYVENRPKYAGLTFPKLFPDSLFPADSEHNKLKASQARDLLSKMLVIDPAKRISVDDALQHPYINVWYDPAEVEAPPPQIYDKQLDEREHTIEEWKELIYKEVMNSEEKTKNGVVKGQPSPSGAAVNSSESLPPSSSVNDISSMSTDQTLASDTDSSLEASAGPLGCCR
# Chain of Vascular endothelial growth factor receptor 2 (Homo sapiens) (P35968 whole entry, the tested form may be a part): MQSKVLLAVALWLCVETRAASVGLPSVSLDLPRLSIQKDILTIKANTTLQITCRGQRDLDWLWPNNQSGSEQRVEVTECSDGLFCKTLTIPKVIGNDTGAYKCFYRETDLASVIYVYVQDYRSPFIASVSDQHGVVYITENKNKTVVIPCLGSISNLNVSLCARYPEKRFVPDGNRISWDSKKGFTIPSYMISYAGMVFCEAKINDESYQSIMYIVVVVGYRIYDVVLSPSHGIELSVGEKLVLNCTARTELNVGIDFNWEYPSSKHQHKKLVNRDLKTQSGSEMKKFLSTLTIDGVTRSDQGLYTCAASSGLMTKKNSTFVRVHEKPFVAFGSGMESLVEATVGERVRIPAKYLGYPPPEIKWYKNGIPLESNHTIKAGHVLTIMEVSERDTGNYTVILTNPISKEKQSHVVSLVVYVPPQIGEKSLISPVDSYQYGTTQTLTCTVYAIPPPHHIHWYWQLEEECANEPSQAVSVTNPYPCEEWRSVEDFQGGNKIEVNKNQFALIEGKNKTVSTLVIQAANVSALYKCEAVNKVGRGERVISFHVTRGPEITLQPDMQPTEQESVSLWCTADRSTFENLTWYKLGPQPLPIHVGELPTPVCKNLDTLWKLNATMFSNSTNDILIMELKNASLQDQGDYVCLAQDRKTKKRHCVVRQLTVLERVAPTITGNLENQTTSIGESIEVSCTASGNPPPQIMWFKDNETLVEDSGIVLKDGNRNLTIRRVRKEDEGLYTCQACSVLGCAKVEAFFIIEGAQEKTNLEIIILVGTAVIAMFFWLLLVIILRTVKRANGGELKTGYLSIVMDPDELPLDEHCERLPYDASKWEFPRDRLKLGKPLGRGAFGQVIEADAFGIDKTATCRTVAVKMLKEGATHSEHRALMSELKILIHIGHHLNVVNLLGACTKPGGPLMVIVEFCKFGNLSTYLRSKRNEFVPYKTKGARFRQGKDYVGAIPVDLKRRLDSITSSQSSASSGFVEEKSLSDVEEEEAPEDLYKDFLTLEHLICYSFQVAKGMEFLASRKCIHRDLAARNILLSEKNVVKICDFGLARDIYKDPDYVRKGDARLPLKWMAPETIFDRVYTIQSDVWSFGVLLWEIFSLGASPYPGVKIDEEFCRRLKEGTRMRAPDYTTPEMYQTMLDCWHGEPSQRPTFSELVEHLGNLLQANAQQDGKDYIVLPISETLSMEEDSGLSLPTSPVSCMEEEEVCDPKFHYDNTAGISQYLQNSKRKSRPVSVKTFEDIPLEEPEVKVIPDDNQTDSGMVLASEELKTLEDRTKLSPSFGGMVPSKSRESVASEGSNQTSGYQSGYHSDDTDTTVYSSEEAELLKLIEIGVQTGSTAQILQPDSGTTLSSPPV
Structure (SMILES),residual activity [1],residual activity [2],residual activity [3],residual activity [4],residual activity [5],residual activity [6],residual activity [7],residual activity [8],residual activity [9],residual activity [10]
NC(=O)Nc1sc(-c2ccc(F)cc2)cc1C(N)=O,33%,41%,6%,46%,7%,92%,73%,,,
CN(C)S(=O)(=O)c1ccc2c(c1)/C(=C/c1cc3c([nH]1)CCCC3)C(=O)N2,81%,51%,40%,90%,77%,99%,96%,63%,78%,
O=c1cc(N2CCNCC2)oc2c(-c3ccccc3)cccc12,89%,100%,89%,92%,86%,97%,92%,95%,89%,
CCCCc1c(-c2ccc(OC)cc2)[nH]c2nccnc12,41%,73%,68%,50%,57%,108%,101%,,110%,55%
CCOc1nc(NC(=O)Cc2cc(OC)ccc2OC)cc(N)c1C#N,-2%,,,,,,,,,
O=C(CCCc1ccc(-c2ccccc2F)cc1)Nc1ccc(O)cc1,94%,110%,108%,96%,85%,100%,97%,112%,94%,99%
Nc1ncnc2[nH]nc(Nc3ccc(F)cc3)c12,92%,97%,54%,90%,58%,102%,,53%,7%,49%
COc1ccc2c(c1)c(C1=C(c3c[nH]c4ccccc34)C(=O)NC1=O)cn2CCCN(C)C,37%,28%,3%,99%,65%,101%,99%,54%,22%,
O=c1cc(N2CCOCC2)oc2c1ccc1ccccc12,70%,103%,87%,108%,92%,102%,93%,98%,91%,
O=C1NC(=O)c2c1c1c3ccccc3[nH]c1n1cncc21,11%,10%,8%,71%,48%,84%,62%,70%,58%,61%
O=C1NC(=O)C(c2cn(CCCO)c3ncccc23)=C1c1cnccn1,86%,64%,63%,,80%,85%,75%,94%,80%,
O=C(c1cc2cc(O)ccc2[nH]1)c1cc2cc(O)ccc2[nH]1,33%,18%,3%,74%,41%,100%,,55%,20%,16%
CCCCc1c(-c2ccc(O)cc2)[nH]c2nccnc12,23%,77%,42%,64%,53%,,73%,80%,90%,48%
c1ccc(-c2cnc(Nc3ccc(OCCN4CCCC4)cc3)s2)cc1,36%,10%,4%,64%,16%,108%,103%,75%,55%,58%
O=C1Nc2ccc(Cl)cc2/C1=C/c1cc(Cl)c(O)c(Cl)c1,32%,13%,1%,88%,42%,91%,86%,67%,47%,95%
COc1cc2c(cc1OC)-c1n[nH]c(Nc3cccc(F)c3)c1C2,33%,75%,25%,13%,2%,,,59%,37%,

Structure (SMILES),residual activity [1],residual activity [2],residual activity [3],residual activity [4],residual activity [5],residual activity [6],residual activity [7],residual activity [8],residual activity [9],residual activity [10]
O=C(O)/C=C/c1cc(Br)c(Br)c(Br)c1Br,46%,99%,81%,105%,71%,93%,38%,94%,58%,77%
Nc1ncnc2c1cnn2-c1ccccc1,70%,102%,83%,99%,67%,96%,98%,98%,85%,
Nc1ncnc2c1c(-c1ccc(Oc3ccccc3)cc1)cn2C1CCCC1,81%,24%,3%,72%,13%,105%,91%,73%,38%,1%
NCCNc1ncc(C(N)=O)c(Nc2cccc(C(F)(F)F)c2)n1,46%,101%,78%,102%,50%,74%,20%,,,80%
COc1cc2ncnc(Nc3cccc(Cl)c3)c2cc1OC,50%,60%,16%,111%,41%,100%,101%,24%,8%,52%
O=C(NC(NC(=S)Nc1ccc(F)c([N+](=O)[O-])c1)C(Cl)(Cl)Cl)C(c1ccccc1)c1ccccc1 (centres undefined),79%,104%,102%,90%,75%,98%,103%,,,95%
Cn1c2ccccc2c2c3c(c4c5ccccc5n(CCC#N)c4c21)CNC3=O,9%,7%,6%,48%,20%,82%,96%,21%,8%,
COc1cc2nccc(Oc3ccc(NC(=S)NC(=O)c4ccccc4C)cc3)c2cc1OC,79%,4%,3%,60%,28%,98%,90%,6%,7%,1%
CCN(CC)CCNC(=O)c1c(C)[nH]c(/C=C2\C(=O)Nc3ccc(Cl)cc32)c1C,75%,2%,1%,99%,44%,,,15%,5%,12%
CC(C)(C)c1nc2c3ccc(F)cc3c3c(=O)[nH]ccc3c2[nH]1,-7%,65%,24%,98%,63%,,,72%,32%,
CC(C)(C)n1nc(Cc2cccc3ccccc23)c2c(N)ncnc21,-1%,69%,14%,101%,69%,91%,61%,80%,41%,36%
CC(C)c1nn(-c2c(Cl)cccc2Cl)c2nc(Cc3ccc(OCCO)cc3)[nH]c(=O)c12,29%,98%,89%,102%,84%,90%,48%,55%,55%,104%
Nc1nc(Nc2ccc(S(N)(=O)=O)cc2)nn1C(=O)c1c(F)cccc1F,12%,33%,4%,12%,2%,99%,95%,17%,6%,58%
CCN1/C(=C/C(C)=O)Sc2ccc(OC)cc21,64%,,,,,,,,,
Cn1sc(=O)n(Cc2ccccc2)c1=O,94%,99%,91%,86%,79%,97%,93%,95%,95%,
CCCC(=O)Oc1ccc2[nH]c(C(=O)c3cc4ccccc4[nH]3)cc2c1,69%,94%,70%,98%,80%,98%,96%,85%,96%,89%
